Experimental data taken from PubChem BioAssay (Tox21).
Results filed as inconclusive are left out. Values without a mark were called inactive. Calls of active or inactive are those of the source. Calls come from the whole dose curve.

Assay: qHTS assay for small molecule agonists of the p53 signaling pathway - cell viability (AID 651633);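 note: p53RE-bla HCT reporter cells with a stable beta-lactamase p53 reporter; nearly all actives have a fitted effect of over 30% in size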
Conditions: p53RE-bla HCT-116 viability, ATP luminescence, 16 h; series mostly up to 83.3 µM; activity change, negative = cytotoxicity: at the top concentration
Text: National Center for Advancing Translational Sciences [NCATS]
NIH Chemical Genomics Center [NCGC]
U.S. Environmental Protection Agency [EPA]
National Institutes of Environmental Health Sciences [NIEHS]
National Toxicology Program [NTP]
U.S. Food and Drug Administration [FDA]
p53, a tumor suppressor protein, is activated following cellular insult, including DNA damage and other cellular stresses. The activation of p53 regulates cell fate by inducing DNA repair, cell cycle arrest, apoptosis, or cellular senescence. The activation of p53, therefore, is a good indicator of DNA damage and other cellular stresses. […] The activation of the reporter gene under culture conditions can be detected by fluorescence intensity. This cell line was used to screen the Tox21 compound library in a 1536-well plate format and to identify agonists that activate the p53 signaling pathway.
Tox21 Assay Protocol Summary:
The p53RE-bla cells were dispensed at 4,000 cells/5 ul/well in 1536-well black wall/clear bottom plates using a Multidrop dispenser. After the assay plates were incubated at a 37 C/5% CO2 incubator for 5 hours, 23 nL of compounds dissolved in DMSO, positive controls or DMSO only was transferred to the assay plate by a pin tool. The plates were incubated at 37 C for 16 hours. After 1 uL of LiveBLAzerTM B/G FRET substrate was added using a Flying Reagent Dispenser, the plates were incubated at room temperature for 2 hours, and fluorescence intensity was measured by an Envision plate reader.
For cell viability readout that measures cytotoxicity, 4 ul/well of CellTiter-Glo reagent was added into the assay plates using a Flying Reagent Dispenser. After 30 min incubation at room temperature, the luminescence intensity in the plates was measured using a ViewLux plate reader.
% is set by controls: 0 for no effect and ±100 for the full control effect.

Compound	outcome	activity change, negative = cytotoxicity
CO[Si](CCCOCC1CO1)(OC)OC (stereo not given)	inactive	–
N=C(N)c1ccccc1	–	12.8%
CCO[Si](CCC1CCC2OC2C1)(OCC)OCC (stereo not given)	–	-8.09%
CCOC(=O)Nc1ccc(NCc2ccc(F)cc2)nc1N	inactive	–
O=C1OC(=O)C2CCCCC12 (stereo not given)	–	10.2%
CCCCOCCOCCOCCCC	–	7.08%
CCN(Cc1ccncc1)C(=O)C(CO)c1ccccc1 (stereo not given)	–	11.5%
CC/C=C\CC/C=C/CO	–	-14.4%
Nc1c[n+](N2CCOCC2)no1	–	22.7%
CCCCCCCCS(=O)(=O)Cl	–	-17.2% [at 95.3 µM]
CC(C)NC(=O)NC(C)C	–	5.69%
Cc1ccc(=O)n(-c2ccccc2)c1	–	12.9%
C1OCOCO1	–	-5.6% [at 95.3 µM]
CC(C)(C)c1nnc(NS(=O)(=O)c2ccccc2)s1	–	13%
CC/C=C\CC/C=C/C(OCC)OCC	–	19.8%
CC(C)c1cc2c(cc1S(=O)(=O)O)[C@@]1(C)CCC[C@@](C)(C(=O)O)[C@@H]1CC2	–	3.83%
Cc1c(O)cccc1O	–	7.31% [at 95.3 µM]
CCN1CCC[C@H]1CNC(=O)c1cc(S(N)(=O)=O)ccc1OC	–	12.9%
O=C1CC2CC1C1CCCC21 (stereo not given)	–	18.3%
Cc1ccc(Cl)cc1Cl	–	9.47%

Compound	outcome	activity change, negative = cytotoxicity
O=C(O)CCCl	–	-15.1% [at 95.3 µM]
C=CCCCCCCCCC=O	–	6.19%
N[C@H](C(=O)O)c1ccc(O)cc1	–	-6.42%
COCCc1ccc(OCC(O)CNC(C)C)cc1 (stereo not given)	inactive	–
Cc1cc2c(cc1S(N)(=O)=O)S(=O)(=O)CCC2	–	19.3% [at 39.1 µM]
COc1ccc(CCN(C)CCCC(C#N)(c2cc(OC)c(OC)c(OC)c2)C(C)C)cc1OC (stereo not given)	–	-14%
NCCc1cnc[nH]1	–	17.4%
CC(C)CCCC(C)N (stereo not given)	–	-9.54%
CCN(CC)CCOCCOC(=O)C1(c2ccccc2)CCCC1	–	-16.2%
CC(=O)Nc1ccc(S(N)(=O)=O)cc1	–	14.8%
CC(C)(C)c1ccc(O)c(O)c1	–	-14.7% [at 95.3 µM]
COc1cc(C(=O)N2CCCCCCC2)cc(OC)c1OC	–	4.74%
CCCCCOC(=O)CCCCC	–	12.1%
CC(C)(C)NCCNC(C)(C)C	–	9.59%
CC(C)(CC(=O)O)C(=O)O	–	15.5%
CC(C(=O)O)c1ccc(CC2CCCC2=O)cc1 (stereo not given)	–	7.97%
CO/N=C(/C(=O)N[C@@H]1C(=O)N2C(C(=O)OCOC(=O)C(C)(C)C)=C(C)CS[C@H]12)c1csc(N)n1	–	16.2%
N=c1nc(N2CCCCC2)cc(N)n1O	–	10.5%
CC(C)(O)C(=O)c1ccccc1	–	-8.38%
Nc1cc(=O)[nH]c(N)n1	–	8.71%
